PNC assembly inh: High Content Assay for Compounds that inhibit the Assembly of the Perinucleolar Compartment; PC3M PTB-GFP, PNC prevalence imaging, 16 h; stronger effect = lower value; activity change (PNC), negative = inhibition, % at 10 µM; actives 3.1% (n = 140,000);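 active = readout at or below -70, meaning at least 70% loss of cells showing the perinucleolar compartment, a nuclear body marking cancer cells; inconclusive = readout between -30 and a set limit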;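 also: plate controls were DMSO wells for no effect and camptothecin positive control wells for full effect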
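Compounds are pinned in duplicate onto adhered PC3M cells stably expressing GFP-tagged PTB and incubated 16 h at 37 C. Cells are then fixed, nuclei stained with Hoechst, and PNC-positive cells counted.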
ALOX12 inhib: qHTS Assay for Inhibitors of 12-hLO (12-human lipoxygenase). Polyunsaturated fatty acid lipoxygenase ALOX12 (Homo sapiens), P18054. purified 12-hLO, xylenol orange hydroperoxide absorbance. Potency, µM (series often up to 57.1 µM), inactives show top-dose activity change, negative = inhibition, actives largely listed as inhibitors. actives 0.12% (n = 150,000); active = well fitted inhibition curve with a large enough effect; inconclusive = small, poorly fitted or top-dose-only effect; also: potency is read from the fitted curve at half-maximal effect; nearly all actives have a fitted effect of over 55% in size
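Xylenol orange chromogenic assay: hydroperoxide from 12hLO oxidises Fe(II), giving red-shifted Fe(III)-XO absorbance. Conditions: 150 nM enzyme, 40 uM arachidonic acid, 25 mM Hepes pH 7.0, 0.01% Triton X-100, 30 min, room temperature.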
LMNA splice mod: qHTS Assay for Modulators of Lamin A Splicing; HeLa LMNA splicing GFP/RFP minigene ratio, 48 h; Potency, µM (series often up to 46.1 µM), without a hit: top-dose ratio change, negative = inhibition, hits mostly inhibitors; actives 0.01% (n = 200,000); AID 1487, 2009; active = well fitted inhibition curve with a large enough effect in the signal ratio, with a control signal flat, not every such curve was filed as active; inconclusive = small, poorly fitted or top-dose-only effect, or effect the other way, or a change in a side signal; the % refers to the signal ratio; also: potency is read from the fitted curve at half-maximal effect
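S3 HeLa cells stably expressing lamin A-EGFP splicing minigene plus DsRed2, 600 cells/well, 48 h compound exposure at 37C. Laser-scanning cytometry; analysed as GFP (500-530 nm)/RFP (575-640 nm) total intensity ratio; 0.5% DMSO vehicle.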
HPGD inh: qHTS Assay for Inhibitors of HPGD (15-Hydroxyprostaglandin Dehydrogenase). actives 4.3% (n = 150,000). 15-hydroxyprostaglandin dehydrogenase [NAD(+)] (Homo sapiens), P15428. purified HPGD, NADH fluorescence kinetic, PGE2 substrate. AID 894, 2007. Potency, µM, for inactives: at the highest dose activity change, negative = inhibition, hits mostly inhibitors; also: potency is read from the fitted curve at half-maximal effect
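NADH formation kinetics: reaction with 30 uM PGE2 and 1 mM NAD+ (final), 20 nM enzyme, Tris-HCl pH 8 with Tween 20, after 15 min compound preincubation at room temperature. Fluorescence change, last versus first of five reads.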
ALDH1A1 block: qHTS Assay for Inhibitors of Aldehyde Dehydrogenase 1 (ALDH1A1); Purified ALDH1A1, NADH fluorescence, propionaldehyde substrate; Potency, µM (doses to about 75.3 µM), for inactives: top-dose activity, negative = inhibition, usual class: inhibitors; actives 7.3% (n = 220,000);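 also: potency is read from the fitted curve at half-maximal effect; plate controls were no enzyme wells and a reference inhibitor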
Target sequence (P00352 whole entry, looked up): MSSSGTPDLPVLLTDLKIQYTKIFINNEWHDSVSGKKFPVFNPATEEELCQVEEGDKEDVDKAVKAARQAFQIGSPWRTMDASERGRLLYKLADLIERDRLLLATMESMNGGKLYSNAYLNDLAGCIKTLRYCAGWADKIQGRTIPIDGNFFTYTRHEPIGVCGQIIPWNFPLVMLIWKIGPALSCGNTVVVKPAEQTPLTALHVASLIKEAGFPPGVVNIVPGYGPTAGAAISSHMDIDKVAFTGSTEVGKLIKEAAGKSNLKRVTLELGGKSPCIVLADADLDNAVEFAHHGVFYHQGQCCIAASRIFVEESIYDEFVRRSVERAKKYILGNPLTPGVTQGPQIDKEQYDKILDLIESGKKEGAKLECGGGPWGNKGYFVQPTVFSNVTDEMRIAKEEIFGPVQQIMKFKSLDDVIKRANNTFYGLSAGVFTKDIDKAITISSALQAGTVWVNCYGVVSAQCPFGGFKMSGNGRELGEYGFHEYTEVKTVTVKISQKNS
The depositor's hits bear a star; ? = inconclusive; · = no result shown; [ ] = remark or other dose. Compounds with a hit are over-represented: about 10% of the library has one in this group of screens. Unless noted, calls follow the shape of the dose curve; as a rule, active = well fitted inhibition curve with a large enough effect (not every such curve was filed as active); inconclusive = small, poorly fitted or top-dose-only effect, or another doubt; inactive = no such curve, though single readings can be large or run the other way. Unless noted, % is scaled to controls: 0 for no effect and ±100 for the full control effect.

SMILES | PNC assembly inh | ALOX12 inhib | LMNA splice mod | HPGD inh | ALDH1A1 block
Cc1cccc(C(=O)NCC(c2ccco2)S(=O)(=O)c2cccs2)c1 (centres undefined) | · | · | 0%[46 µM] | · | ·
O=C(Nc1ccc2c(c1)OCO2)N1CCN(C(=O)C2CCCO2)CC1 (centres undefined) | -100* | 6% | -1% | -12% | -1%
COc1ccc(COn2c(=O)c(C)[n+]([O-])c3ccccc32)cc1OC | -111* | -4% | -9% | -10% | ?
NC(=O)/C=C\C(=O)Nc1cccc(C(F)(F)F)c1 | 16 | -5% | ? | -26% | 2.8µM*
COc1ccc(CCNC(=S)Nc2ccc(OC)cc2)cc1 | -14 | -15% | ? | -24% | ?
CCOC(=O)c1ccc(NC(=O)CC2Sc3ncnn3C2=O)cc1 (centres undefined) | ? | -1% | -16% | 16µM* | 1µM*
CC(Nc1c([N+](=O)[O-])c(=O)oc2ccccc12)C(Cl)c1ccccc1 (centres undefined) | 97 | 1% | ? | -9% | ?
CCN1CCN(CC(=O)Nc2ccc(C)cc2C)C(=O)C1=O | -15 | -3% | 0% | -13% | -10%
O=[N+]([O-])c1ccccc1Nc1ccccc1 | · | -5% | -8%[46 µM] | -20% | 16%
CCN(C(=O)CN1CCOCC1)c1c(N)n(Cc2ccccc2)c(=O)[nH]c1=O | · | · | -11%[46 µM] | · | 14%
O=C(OCn1cncn1)c1ccc(Cl)cc1Cl | ? | 7% | 5% | -44% | -7%
COc1ccc2cc(C(=O)Nc3ccc(O)cc3)sc(=O)c2c1OC | 31 | -5% | ? | 25µM* | -15%
N#C/C(=C\c1ccc[nH]1)S(=O)(=O)c1ccccc1 | 12 | -6% | -11% | 4.5µM* | 6%
CCOC(=O)CCCc1sc(N)nc1-c1[nH]c(=O)[nH]c1C | 15 | -9% | 8% | 32µM* | 13µM*
Cc1ccc(C(c2nnnn2Cc2cccs2)N2CCN(Cc3ccc4c(c3)OCO4)CC2)cc1 (centres undefined) | -27 | -21% | 5% | -15% | 10µM*
CN1CCCN(C)C1c1cc([N+](=O)[O-])ccc1O | · | 0%[11.4 µM] | · | -9% | 12%[13.5 µM]
CC1CCC(O)([C@](C)(C(=O)O)c2ccccc2)CC1 (some centres undefined) | · | -4%[11.4 µM] | · | 0% | 1%[13.5 µM]
O=C(Nc1c(C(=O)N2CCN(c3ccccc3F)CC2)oc2ccccc12)c1cccc(F)c1 | · | · | 4%[46 µM] | · | ·
O=C(O)CC(NS(=O)(=O)c1ccc(Cl)s1)c1ccccc1 (centres undefined) | · | · | -1%[46 µM] | · | ·
CC(C)(C)Cn1c(=O)[nH]c(=O)c2cc([N+](=O)[O-])cnc21 | -114* | -3% | 1% | -18% | -1%
COc1ccc(C)cc1-n1cnc2cc(C(=O)NC3CCCCCC3)ccc21 | · | · | -10%[46 µM] | · | ·
C/C=C1\C(=O)CC2C3CCC4=CC(=O)CC[C@]4(C)C3CC[C@]12C (some centres undefined) | · | 0%[0.00818 µM] | -16% | -12% | 4%
O=C1C(c2ccccc2)SC(=Nc2ccccc2)N1S(=O)(=O)c1ccccc1 (centres undefined) | -26 | 12% | 6% | 14µM* | 3.2µM*
O=C(NC(=S)Nc1ccccc1Cl)c1csnn1 | -30 | -20% | ? | ? | 4.5µM*
CCN(c1cc(C)cc(C)c1)S(=O)(=O)c1nnc(NC(=O)c2ccccc2C)s1 | · | · | -8%[46 µM] | · | ·
SMILES | PNC assembly inh | ALOX12 inhib | LMNA splice mod | HPGD inh | ALDH1A1 block
COc1ccc(CN(C(=O)c2ccco2)c2ccccc2)cc1 | 1 | -3% | -13% | -21% | -4%
C=C(C)CSc1nnc2n(N)c(=O)c3ccccc3n12 | 41 | -2% | 8% | -10% | -12%
CCN(CC)S(=O)(=O)c1ccc(N2CCOCC2)c(NS(=O)(=O)c2ccc(C)c(C)c2)c1 | -4 | 0% | -6% | -5% | 0.89µM*
COc1cccc(CNC(=O)CCC2CCCN(C(=O)c3ccoc3)C2)c1 (centres undefined) | · | · | 3%[46 µM] | · | ?
COc1cccc(C(=O)Nc2sc3c(c2C#N)CCN(C(C)=O)C3)c1 | · | · | ? | · | 8.9µM*
CCOCc1[nH]c(=S)[nH]c(=O)c1Cc1ccc(OC(C)C)cc1 | · | · | · | · | 13µM*
CCNC(=S)N(Cc1cc2cccc(C)c2[nH]c1=O)C1CCCC1 | -119* | -30% | 0% | -23% | ?
N#CC1=C(N)SC(N)=C(C#N)C1c1cccc(Oc2ccccc2)c1 | ? | -18% | ? | 22µM* | 10µM*
Cc1ccc(C(=O)NC(=S)NCC(=O)c2ccccc2)cc1 | -29 | -12% | 16% | -12% | ?
CC(C)(C)NC(=O)c1cccc(NC(=O)c2ccco2)c1 | -100* | -3% | -16% | -10% | 6%
Fc1ccccc1OCCSc1nnnn1-c1ccccc1 | ? | -7% | ? | 16µM* | 1.9µM*
N#Cc1c(N2C(=O)C3C4C=CC(C4)C3C2=O)sc2c1CCC2 (centres undefined) | 11 | -4% | 4% | -12% | 18µM*
CC(=O)N/N=C(\C)CCc1ccccc1 | · | · | -16%[46 µM] | · | -2%
COc1ccc(N(CN2C(=O)c3ccccc3C2=O)C(=O)C(C)C)cc1 | ? | 1% | -1% | -7% | 11µM*
CCOc1ccc(-n2c(SCC(=O)Nc3cc(OC)c([N+](=O)[O-])cc3C)nc3ccccc32)cc1 | ? | -4% | 5% | -10% | -2%
CC(C)CC(OC(=O)c1nsc(Cl)c1Cl)C(=O)NCc1cccs1 (centres undefined) | 13 | -3% | -1% | 5µM* | ?
CC(Oc1cc(Cl)ccc1Cl)C(=O)N/N=C\c1ccnn1C (centres undefined) | -109* | 2% | ? | 3% | 15%
Cc1nc(NCc2ccccc2)c2nc(-c3ccccc3)n(CCN3CCCCC3)c2n1 | · | -11% | · | ? | ?
CC(=O)Nc1nc(-c2ccc(Cl)cc2)ns1 | 47 | -6% | ? | -13% | -7%
Cc1ccc2nc(Cl)c3nnnn3c2c1 | · | · | · | · | 28µM*
Cc1[nH]n(-c2ccc(Cl)cc2)c(=O)c1/C=N/c1nnc(-c2ccccc2)s1 | 45 | -3% | -13% | 28µM* | -8%

From PubChem BioAssay
